# Bioassay records (PubChem)
# Rtt109 HAT inh: inhibitors of C. albicans Rtt109/Vps75 HAT, primary screen, biochemical, ThioGlo CoA-SH fluorescence, plate reader; Histone acetyltransferase RTT109 (Candida albicans (strain SC5314 / ATCC MYA-2876)), …; purified Rtt109/Vps75, 4 h; inhibition, % at 34.9 µM; 330,000 compounds, 0.16% hits;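 active means inhibition of at least 50% in every replicate; inconclusive means best replicate reaches 50% inhibition but some replicates fall short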
# Target sequence (Q5AAJ8 whole entry, looked up): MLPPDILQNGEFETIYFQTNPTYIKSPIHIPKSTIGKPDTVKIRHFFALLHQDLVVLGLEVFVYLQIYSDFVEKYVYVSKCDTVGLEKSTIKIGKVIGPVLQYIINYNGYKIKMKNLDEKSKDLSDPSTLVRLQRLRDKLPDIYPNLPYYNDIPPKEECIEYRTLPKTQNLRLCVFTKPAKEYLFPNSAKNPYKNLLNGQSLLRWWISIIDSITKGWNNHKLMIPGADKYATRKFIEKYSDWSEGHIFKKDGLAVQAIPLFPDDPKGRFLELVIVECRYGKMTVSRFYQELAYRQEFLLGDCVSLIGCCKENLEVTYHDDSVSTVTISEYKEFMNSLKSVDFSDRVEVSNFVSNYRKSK
# TPT1 inhibitor: Candida albicans TPT1 enzyme inhibitors, primary screen, biochemical, fluorescence polarization; recombinant caTPT1, FP RNA substrate dephosphorylation; AID 1962, 2009; tRNA 2'-phosphotransferase TPT1 (Candida albicans SC5314); inhibition, % at 5 µM; 300,000 compounds, 0.81% hits;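 active means inhibition above the mean of all tested compounds plus 3 SD, set per screening campaign, cut at about 24% in these data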;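 further: plate controls were DMSO alone for no effect and ferristatin control at 100 nM for full effect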
# PHOSPHO1 inh: PubChem AID 1565; Phosphoethanolamine/phosphocholine phosphatase (Homo sapiens), Q8TCT1; recombinant PHOSPHO1, absorbance phosphatase assay; inhibition, % at 13.3 µM; 290,000 compounds, 1.1% hits; in the data active means inhibition above about 60%
# Target sequence (Q8TCT1 whole entry, looked up): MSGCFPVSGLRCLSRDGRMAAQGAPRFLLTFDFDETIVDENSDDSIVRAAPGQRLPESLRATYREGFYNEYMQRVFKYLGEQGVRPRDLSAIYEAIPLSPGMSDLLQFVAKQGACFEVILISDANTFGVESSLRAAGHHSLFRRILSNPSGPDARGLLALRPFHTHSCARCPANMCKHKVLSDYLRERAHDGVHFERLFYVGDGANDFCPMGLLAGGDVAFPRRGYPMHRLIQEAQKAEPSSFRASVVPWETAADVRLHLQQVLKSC
# SKKanGAS inh: S. pyogenes SKKanGAS growth inhibitors in kanamycin, primary screen, streptokinase expression inhibitor project, SKKanGAS strain, BacTiter-Glo luminescence | inhibition, % at 7.5 µM | 300,000 compounds, 1.3% hits | 6 h | AID 1662, 2009;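 active means mean replicate score, as percent of positive control median, at least 50; inconclusive means mean below 50 but one replicate at or above 50; inactive means mean and every replicate below 50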;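 further: strain carries kanamycin resistance gene driven by streptokinase promoter and grows in 40 µg/ml kanamycin; loss of luminescence reflects streptokinase promoter inhibition or plain growth inhibition; 0% = median of DMSO wells and 100% = positive control at its reference dose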
# WT yeast gro inh: growth inhibition of WT strain, primary screen, mitochondrial fusion inhibitor project, WT and mutant strains, chemical genetic. mitochondrial fusion phenotypic screen. inhibition, % at 10 µM. 190,000 compounds, 2.1% hits. AID 1362, 2008; in the data active means inhibition above about 58%; tested in S. cerevisiae
# Platelet DG rel: inhibitors of platelet dense granule secretion, primary screen, cell-based, MLPCN, human platelets | human platelet-rich plasma, SFLLRN dense granule ATP release, luminescence | 300,000 compounds, 0.22% hits | inhibition, %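 (compounds screened at 7.5 µM in platelet-rich plasma)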 | AID 1663, 2009;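 active means mean replicate score, as percent of positive control, at or above 50; inconclusive means mean below 50 but at least one replicate at or above 50; inactive means mean and every replicate below 50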
# * hit, by the source's call; u = inconclusive; x = no result given. Most compounds without a hit are left out; they make up all but 3.9% or so of the library.
SMILES,Rtt109 HAT inh,TPT1 inhibitor,PHOSPHO1 inh,SKKanGAS inh,WT yeast gro inh,Platelet DG rel
CN(C)S(=O)(=O)c1cccc(NC(=O)COC(=O)c2cccnc2Cl)c1,2,x,x,x,x,x
CC(C)c1ccc(N2C(=O)/C(=C/N(C)C)SC2=S)cc1,0,-64,28,86*,x,-1
Cc1cccc(C)c1NC(=S)NC1CCCCC1,3,1,-6,0,70*,4
Cc1cc(C)cc(NS(=O)(=O)c2cnc(Cl)c(Cl)c2)c1,0,3,12,-11,5,-8
CN=C(Nc1cc(Cl)ccc1Cl)SC1CC(=O)N(c2ccc(C(=O)OC)cc2)C1=O (stereo not drawn),5,-3,15,52*,69*,-5
COc1ccc(S(=O)(=O)N(C)c2ccc(C(=O)Nc3cccnc3)cc2)cc1OC,3,x,42,5,x,-8
Cc1ccc(-c2ccc(C#N)c(=O)n2CC(=O)N(C)C)cc1,3,-3,19,3,x,3
C=CCOc1ccc(/C=C2\SC(=Nc3cccnc3)NC2=O)cc1,2,-4,20,9,x,-10
Oc1ccccc1/C=N/NC(=S)NC1CC2CC1C1C=CCC21 (stereo not drawn),19,-6,3,93*,x,-4
CN1CCN(C(=O)/C(=C/c2cn(S(=O)(=O)N(C)C)c3ccccc23)NC(=O)c2ccccc2)CC1,-4,2,40,-1,x,7
CCOC(=O)c1sc2nc3c(SCC(=O)O)cc(C(=O)c4cc(F)ccc4O)cn3c(=O)c2c1C,16,10,-5,74*,-3,2
CC(C)(C)c1ccc(CN2N=C(/C=C/c3ccccc3)CCC2=O)cc1,1,-1,8,27,72*,1
O=c1c2c(nc3c(-c4ccc(Cl)cc4)c[nH]n13)CCC2,-7,-3,8,66*,-9,-1
Cc1ccc(S(=O)(=O)Nc2cccc3ncccc23)s1,14,3,-9,71*,71*,x
O=C(NCc1ccccc1)C(=O)Nc1nc(C23CC4CC(CC(C4)C2)C3)cs1,x,2,-15,102*,17,-12
CSc1ccccc1NC(=O)CN(C)C(=O)COc1cccc2cccnc12,-6,x,x,x,x,x
c1ccc(-c2cn(C[C@H]3CC[C@H](Cn4cc(-c5ccccn5)nn4)O3)nn2)nc1,-7,-2,21,1,x,-3
CCc1ccc(S(=O)(=O)/N=C2\C=C(Nc3ccc(O)cc3)C(=O)c3ccccc32)cc1,4,2,-4,109*,x,14
COc1ccc(CNC(=O)[C@H](C)[C@@H]2C[C@@]2(C)[C@@H](NC(=O)OCc2ccccc2)c2ccccc2)cc1OC,x,0,-6,9,69*,3
O=C(Nc1cccc(NC(=O)c2ccccc2Cl)c1)c1ccco1,-14,1,25,3,x,59*
CC(=O)OCC(=O)Nc1ccc([N+](=O)[O-])cc1Cl,3,1,30,-3,-7,-3
Cc1csc(NC(=O)COCC(=O)O)c1-c1nc2ccccc2s1,18,-1,23,50*,x,0
CN(c1ccccc1)S(=O)(=O)c1cccc(C(=O)OCC(=O)NCc2ccco2)c1,7,3,66*,1,-9,14
CN(Cc1ccc(C(C)(C)C)cc1)C(=O)Cc1ccc(S(=O)(=O)N2CCOCC2)s1,1,x,x,x,x,x
S=C1NC[C@H](CC2CCCCC2)N1CC1CCCCC1,4,1,5,61*,68,-2
SMILES,Rtt109 HAT inh,TPT1 inhibitor,PHOSPHO1 inh,SKKanGAS inh,WT yeast gro inh,Platelet DG rel
N/C(CSc1ccc(Cl)cc1)=N\S(=O)(=O)c1ccc(Cl)cc1,8,-5,16,1,x,x
Cc1ccccc1C(=O)N[C@H](C(=O)OCC(=O)NC1CC1)C(C)C,-2,x,x,x,x,x
CC1CCc2c(sc(N)c2C(N)=O)C1 (stereo not drawn),50*,8,6,0,8,1
COc1ccc(C(=O)/C(C#N)=N/Nc2ccccc2[N+](=O)[O-])cc1,-7,5,-5,3,-1,8
O=C(CSc1nnc(CNc2ccc(F)cc2)n1Cc1ccco1)NC1CC1,-6,-5,59,1,-22,-3
COc1ccc(N(C(=O)c2cc3ccccc3oc2=O)C2C=CS(=O)(=O)C2)cc1 (stereo not drawn),19,1,61*,-5,5,1
COc1ccc(Cl)cc1-c1nc(SCC(=O)NCC2CCCO2)n[nH]1 (stereo not drawn),7,x,x,x,x,x
Cc1cc(C)c(C)c(S(=O)(=O)N2CCC(C(=O)OCC(=O)NC3CCS(=O)(=O)C3)CC2)c1C (stereo not drawn),6,x,x,x,x,x
COc1ccc(C(=O)NCCCNC(=O)c2cnccn2)cc1Br,12,1,32,2,x,7
O=C(Nc1ccc(Cl)c(S(=O)(=O)N2CCOCC2)c1)c1ccc(Cl)nc1,2,x,x,x,x,x
O=C(CSc1nnc(-c2ccccn2)n1Cc1ccco1)c1ccc(Cl)cc1,x,5,80*,1,7,-5
Cc1ccc(C)c(NC(=O)CCc2nnc3ccc(NCc4ccco4)nn23)c1,-2,2,38,-1,x,3
Cn1c(-c2cc(Br)ccc2O)n[nH]c1=S,5,-2,32,67*,4,-2
CC1(C)N=C(N)N=C(N)N1c1cccc(CN)c1,8,0,53,-16,x,-37
Cc1ccc(C)c(Sc2ccc(NC(=O)CCl)cc2)c1,x,-3,-4,8,69*,8
C=C1c2ccccc2O[C@H](C(=O)OCC)[C@H]1OC,5,x,x,x,x,x
CC1=CC(C)(C)N(C(=O)c2ccc(F)cc2)c2cc3c(cc21)OCO3,7,0,4,-4,71*,-2
CC(C)[C@@H](C(=O)N1CCCC1)N1C(=O)N2CCc3c([nH]c4ccccc34)[C@@]2(C)C1=O,7,1,3,3,x,3
CN(N)c1nc(C(F)(F)F)nc2ccccc12,13,-1,25,-6,5,1
Cn1c(=O)c2c(nc(CN3CCCCC3)n2CCCc2ccccc2)n(C)c1=O,-7,2,x,7,x,2
Cn1c(Cc2c[nH]c3ccccc23)n[nH]c1=S,0,-4,89*,3,-11,16
O=C(Nc1cc(Cl)cc(Cl)c1)Nc1cnccn1,-3,-3,4,u,x,5
C=CCn1c(SCc2csc(C)n2)nc2sc3c(c2c1=O)CCCC3,-13,3,10,42,70*,-7
